Holding throughout (test): NCI-60 one-dose screen, 48 h (100 = growth as untreated, 0 = no growth, -100 = all killed)
What all share (conditions): 10 µM unless noted

The test system of assay [1] is T-47D breast.
The subject of assay [2] is BT-549 breast.
For assay [3], the system named is MDA-MB-435 melanoma.
Assay [4] concerns SW-620 colon.
Assay [5] deals with MCF7 breast.
The test system of assay [6] is HCT-116 colon.
Assay [7] relates to HCC-2998 colon.
For assay [8], the system named is KM12 colon.

“And” between values parts separate entries of the source, which are not always exact repeats. Equal values may be shown once. Compounds without any hit were thinned out: in the full panel of roughly 83,000, 20% have a hit.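 96-well plates, one dose, 48 hours. Percent growth reported; active if below 10.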 Unmarked numbers belong to inactive results. The source made the active and inactive calls.

Turning to `Fc1ccc(NC(c2ccc(F)cc2)C2CCN(CCCCc3ccccc3)CC2)cc1` (configuration not stated), the growth is 22.4% in assay [1]; 61.1% in assay [2]; 43.8% in assay [3]; 12.7% in assay [4]; 5.18% (active) in assay [5]; -55.4% (active) in assay [6]. Besides, the growth in assay [7] was 16.3%; in assay [8], 29.9%.
`CCN(CC)/C([O-])=c1\cccc\c1=C1\N=C(c2ccccc2)N=C1[n+]1ccc(-c2ccccc2)cc1`: the growth is 90.5% in assay [1]; 93.3% in assay [2]; 96.8% in assay [3]; 91.6% in assay [4]; 93% in assay [5]; 97% in assay [6]. For the same compound, the growth in assay [7] was 93.3%; in assay [8], 96.3%.
As to `O=C(O)C1C2CCC1C(O)C2` (configuration not stated), the growth in assay [1] is 92.3% and 97.4%; in assay [2], 98.2% and 97.1%; in assay [3] it was 106%; in assay [4], 107% and 113%; in assay [5], 92% and 97.8%; in assay [6], 100% and 101%. For the same compound, the growth is 99.9% and 101% in assay [7]; 107% and 98.7% in assay [8].
Consider `O=C(Nc1ncc(Cc2cccc(C(F)(F)F)c2)s1)c1ccc(-n2cnnn2)cc1`, for which the growth in assay [1] was 44.7%; in assay [2], 67.6%; in assay [3] it was 24%; in assay [4], 53.4%; in assay [5] it was 28.7%; in assay [6], 42.4%. The growth in assay [7] is 48.9%; in assay [8], 28.8%.
On to `Cc1ccc(/C=C(\C#N)c2cc3ccccc3[nH]2)cc1`, for which the growth is 36.1% in assay [1]; 56.9% in assay [2]; -5.1% (active) in assay [3]; 16.4% in assay [4]; 22.4% in assay [5]; 32.5% in assay [6]. In addition, the growth in assay [7] is 65.9%; in assay [8], 31.7%.
Take `Cc1ccc(-c2nc3nc(-c4ccc(Br)cc4)nc(N4CCCNCC4)c3o2)cc1`: the growth is -8.11% (active) in assay [1]; 99.5% in assay [2]; 7.5% (active) in assay [3]; -72.4% (active) in assay [4]; -75.8% (active) in assay [5]; -79.8% (active) in assay [6]. Moreover, the growth is -80.7% (active) in assay [7] and -90.9% (active) in assay [8].
For the compound `COc1ccc(-c2ccccc2)cc1-c1c(Nc2cc(Cl)cc(Cl)c2O)c(=O)c1=O`, the growth was -8.93% (active) in assay [1]; 19.7% in assay [2]; -4.35% (active) in assay [3]; 17.5% in assay [4]; 5.24% (active) in assay [5]; 11.2% in assay [6]. Further, the growth in assay [7] was 13.8%; in assay [8], 7.85% (active).
With `Nc1nc(Cl)nc2c1ncn2C1OC(CO)C(O)C1O` (configuration not stated), the growth in assay [1] is 93.5% and 107%; in assay [2] it was 40.2%; in assay [3] it was 49.2% and 53.5%; in assay [4], 66.5% and 72.8%; in assay [5], 37.8% and 33.8%; in assay [6], 41.9% and 43%. Besides, the growth in assay [7] was 51% and 51.7%; in assay [8], 60.1% and 86.2%.
In the case of `CCOC(=O)CC1CSC(c2cccc(Cl)c2)=N1` (configuration not stated), the growth in assay [1] is 102%; in assay [2], 111%; in assay [3] it was 112%; in assay [4], 108%; in assay [5], 87.8%; in assay [6], 97.2%. Also, the growth in assay [7] is 82.7%; in assay [8] it was 108%.
`O=C1C(Nc2ccc(Cl)cc2)=C(I)C(=O)c2ncccc21`: the growth in assay [1] was -34.2% (active); in assay [2] it was 53.3%; in assay [3], -80.5% (active); in assay [4] it was -27% (active); in assay [5], -34.3% (active); in assay [6] it was -57.3% (active). Besides, the growth was 79.5% in assay [7] and 39.8% in assay [8].
For `CN(C)CCCn1c2nc(=O)[nH]c(=O)c-2nc2cc(Cl)c(Cl)cc21`, the growth was 34.8% in assay [1]; 113% in assay [2]; 106% in assay [3]; 13.6% in assay [4]; 4.93% (active) in assay [5]; -18.5% (active) in assay [6]. Also, the results for the growth in assay [7] and in assay [8] were 91.6% and 57.5%, respectively.
Turning to `COc1cc(-c2[nH]ncc2Nc2ccc(Cl)cc2)cc(OC)c1OC`, the growth is 46.4% in assay [1]; 29.8% in assay [2]; 55.5% in assay [3]; 82.6% in assay [4]; 41.9% in assay [5]; 58.4% in assay [6]. For the same compound, the values for the growth in assay [7] and in assay [8] were 83.4% and 63.5%, respectively.
As to `Cc1cccc(Cc2cnc(NC(=O)CCCOc3ccc(Cl)cc3)s2)c1`, the growth is 33.5% in assay [1]; 61.5% in assay [2]; -53.2% (active) in assay [3]; 25% in assay [4]; 20% in assay [5]; 16.4% in assay [6]. Further, the values for the growth in assay [7] and in assay [8] were 48.9% and 21.8%, respectively.
Take `CN1CCN(Cc2ccc(NC(=O)c3nc4ccc5[nH]ncc5c4c4c3CCCC4)cc2C(F)(F)F)CC1`: the growth is -69.3% (active) in assay [1]; -78.5% (active) in assay [2]; -82.6% (active) in assay [3]; -60% (active) in assay [4]; -68.5% (active) in assay [5]; -90.4% (active) in assay [6]. In addition, the growth in assay [7] was -80.7% (active); in assay [8] it was -73.4% (active).
